PubChem BioAssay (Tox21)
Results filed as inconclusive are left out. Active and inactive are the calls of the source. The call rests on the fitted dose curve.

target: Progesterone receptor (Homo sapiens) (UniProt P06401); assay: qHTS assay to identify small molecule agonists of the progesterone receptor (PR) signaling pathway (AID 1346784); details: PR-UAS-bla HEK293T, beta-lactamase FRET ratio, 16 h; series mostly up to 92.4 µM; activation: at the top concentration; further: nearly all actives have a fitted effect of over 30% in size
Text: U.S. Tox21 Program National Center for Advancing Translational Sciences [NCATS] NIH Chemical Genomics Center [NCGC] U.S. Environmental Protection Agency [EPA] National Institutes of Environmental Health Sciences [NIEHS] National Toxicology Program [NTP] U.S. Food and Drug Administration [FDA] […] Endocrine disrupting chemicals (EDCs) and their interactions with steroid hormone receptors like PR causes disruption of normal endocrine function. To identify the compounds that activate PR signaling, a PR-UAS-bla GripTite cell line i.e. PR-UAS-bla HEK 293T (Invitrogen, Carlsbad, CA, USA) containing a beta-lactamase reporter gene under the control of an Upstream Activator Sequence (UAS) was used to screen Tox21 10K compound library.
Tox21 Assay Protocol Summary: PR-UAS-bla HEK 293T cells were dispensed at 3,000 cells/5 uL of assay medium containing 2% charcoal stripped FBS per well into black wall/clear-bottom 1536-well plates using a Multidrop Combi (ThermoFisher Scientific, Waltham, MA) dispenser. After the assay plates were incubated at a 37C and 5% CO2 for 6hr, 23 nL of compounds dissolved in DMSO, positive controls or DMSO only was transferred to the assay plate by a Pintool station (Kalypsys, San Diego, CA). The plates were incubated at 37C and 5% CO2 for 16hr. Then 1 uL of LiveBLAzer B/G FRET substrate was added using a BioRAPTR FRD (Flying Reagent Dispenser, Aurora Discovery, San Diego, CA). After the plates were incubated at room temperature for 2 hours, fluorescence intensity was measured by an Envision plate reader (PerkinElmer, Shelton, CT).
On the % scale 0 is the no-effect control and ±100 the full control effect.

Sequence of Progesterone receptor (Homo sapiens) (P06401 whole entry, looked up): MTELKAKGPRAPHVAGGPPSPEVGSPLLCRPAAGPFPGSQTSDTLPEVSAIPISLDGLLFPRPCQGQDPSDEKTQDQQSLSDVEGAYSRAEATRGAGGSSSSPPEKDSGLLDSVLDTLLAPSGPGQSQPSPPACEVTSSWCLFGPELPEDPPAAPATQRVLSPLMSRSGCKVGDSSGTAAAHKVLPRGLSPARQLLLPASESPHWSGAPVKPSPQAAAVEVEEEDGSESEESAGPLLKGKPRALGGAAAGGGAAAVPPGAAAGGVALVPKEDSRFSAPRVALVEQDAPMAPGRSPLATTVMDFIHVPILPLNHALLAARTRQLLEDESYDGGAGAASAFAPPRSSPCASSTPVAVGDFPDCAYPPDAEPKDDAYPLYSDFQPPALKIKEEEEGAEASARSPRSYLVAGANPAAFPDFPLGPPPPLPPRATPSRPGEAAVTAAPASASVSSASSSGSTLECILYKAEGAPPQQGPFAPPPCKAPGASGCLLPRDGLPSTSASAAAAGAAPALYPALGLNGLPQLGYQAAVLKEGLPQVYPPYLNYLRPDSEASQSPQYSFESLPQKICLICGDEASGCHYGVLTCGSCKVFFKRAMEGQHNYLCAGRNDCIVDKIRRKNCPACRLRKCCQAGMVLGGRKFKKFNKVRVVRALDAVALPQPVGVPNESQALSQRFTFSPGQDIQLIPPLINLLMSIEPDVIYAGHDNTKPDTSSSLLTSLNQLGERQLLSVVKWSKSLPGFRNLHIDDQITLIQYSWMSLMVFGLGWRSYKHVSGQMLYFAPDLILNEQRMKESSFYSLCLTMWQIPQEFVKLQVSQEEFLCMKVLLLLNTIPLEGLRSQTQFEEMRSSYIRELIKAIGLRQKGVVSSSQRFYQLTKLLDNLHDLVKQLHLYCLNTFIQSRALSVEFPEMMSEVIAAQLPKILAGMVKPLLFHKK

SMILES | activation
NC(=O)C(c1ccccc1)(c1ccccc1)[C@@H]1CCN(CCc2ccc3c(c2)CCO3)C1 | -0.0486% [at 42.5 µM] (inactive)
CCNc1cc(O)ccc1C | -0.159% (inactive)
CC/C=C\CCOC(=O)CC | 0.723% (inactive)
O=C(O)c1ccc(S(=O)(=O)O)cc1C(=O)O | -2.16% (inactive)
CC(C)Cc1ccc(C(C)C(=O)OCc2ccccn2)cc1 (stereo not given) | 4.37% [at 42.5 µM] (inactive)
COS(=O)(=O)C(F)(F)F | 0.884% (inactive)
C/C=C/C=C/CO | 0.327% (inactive)
O=CC1CC=CCC1 (stereo not given) | 2.65% (inactive)
CCn1cc(C(=O)O)c(=O)c2cnc(N3CCNCC3)nc21 | -0.73% [at 42.5 µM] (inactive)
COCC(C)OC(C)=O (stereo not given) | -1.36% (inactive)
CCCCCCCCCCCc1ccccc1 | -1.63% (inactive)
OCCNCc1ccccc1 | -3.36% (inactive)
Cn1c(=O)cc(Oc2ccc(F)cc2F)c2cnc(NCC(C)(C)O)nc21 | -3.88% (inactive)
COCCCN1CCC(NC(=O)c2cc(Cl)c(N)c3c2OCC3)CC1 | -2.26% [at 42.5 µM] (inactive)
Cc1ccc(C(=O)Oc2ccc(C(O)CNC(C)(C)C)cc2OC(=O)c2ccc(C)cc2)cc1 (stereo not given) | -1.21% [at 42.5 µM] (inactive)
CCCCCCCCCCCCCCCCOS(=O)(=O)O | 1.13% [at 42.5 µM] (inactive)
CCCCC(CC)COC(=O)COc1ccc(Cl)cc1Cl (stereo not given) | -0.762% (inactive)
COc1ccc(C)cc1[N+](=O)[O-] | -1.11% (inactive)
O=C(OCCc1ccccc1)c1ccccc1 | -3.97% (inactive)
COC(=O)C1=C(C)NC(COC(N)=O)=C(C(=O)OC(C)C)C1c1cccc(Cl)c1Cl (stereo not given) | 5.6% [at 42.5 µM] (inactive)

SMILES | activation
CCCCCCCN | -0.0675% (inactive)
CN1CCN(C(c2ccccc2)c2ccccc2)CC1 | -0.865% [at 42.5 µM] (inactive)
CCOC(=O)COC(=O)c1cc(Oc2ccc(C(F)(F)F)cc2Cl)ccc1[N+](=O)[O-] | 6.27% (inactive)
COc1cc2c(cc1OC)C(C(C(=O)N(CCc1ccc(OC)c(OC)c1OC)CCc1ccc(OC)c(OC)c1OC)c1ccccc1)=NCC2 (stereo not given) | 7.9% [at 42.5 µM] (inactive)
CC(CC=O)c1ccccc1 (stereo not given) | 6.94% (inactive)
C#Cc1cccc(Nc2ncnc3cc(OCCOC)c(OCCOC)cc23)c1 | -3.08% [at 42.5 µM] (inactive)
CN1Cc2cc(C(=O)N3CCC(C4CCNCC4)CC3)ccc2NC(CC(=O)O)C1=O (stereo not given) | 0.569% [at 42.5 µM] (inactive)
CN(C)CCOC(c1ccccc1)c1ccc(Br)cc1 (stereo not given) | -12.3% [at 42.5 µM] (inactive)
Cc1cc(N)c2cc(NC(=O)Nc3ccc4nc(C)cc(N)c4c3)ccc2n1 | 7.84% [at 42.5 µM] (inactive)
CC(=O)[O][Al][O]C(C)=O | 2.46% (inactive)
CCO[C@H](Cc1ccc(OCCc2ccc(OS(C)(=O)=O)cc2)cc1)C(=O)O | 0.0221% [at 42.5 µM] (inactive)
Nc1ccccc1S(=O)(=O)c1ccccc1 | 0.245% (inactive)
OC[C@H]1O[C@@H](OCCc2ccc(O)cc2)[C@H](O)[C@@H](O)[C@@H]1O | 1.35% [at 42.5 µM] (inactive)
CCCCCCCCCCCC(=O)OC[C@@H](O)[C@H]1OC[C@H](OCCO)[C@H]1OCCO | -1.07% (inactive)
Nc1ncn([C@H]2C[C@H](O)[C@@H](CO)O2)c(=O)n1 | -2.34% [at 42.5 µM] (inactive)
C1CCCNCCC1 | -0.739% (inactive)
Nc1cccc(S(=O)(=O)c2cccc(N)c2)c1 | -2.13% (inactive)
CC(C)OC(=O)C(C)N(C(=O)c1ccccc1)c1ccc(F)c(Cl)c1 (stereo not given) | 4.52% (inactive)
CC(COCCO)OCCO (stereo not given) | -0.159% (inactive)
COc1ccc(C(=O)N2CCN(CC(=O)N3CCOCC3)CC2)cc1 | 0.704% [at 42.5 µM] (inactive)
